Assay results: article PMC4552634, “A New Set of Chemical Starting Points with Plasmodium falciparum Transmission-Blocking Potential for Antimalarial Drug Discovery” (PLoS ONE, 2015)
Where two headings read alike, the source gives them in different places. Hit rate of the full screen: of about 13,000 compounds, about 3,200 (25%) showed an effect of 50% or more. This is one part of the list.

Test system: P. falciparum stage V gametocytes
Set-up: BacTiter-Glo ATP luminescence viability of purified stage V gametocytes in 384-well plates, per cent inhibition versus DMSO
Conditions: 48 h, 5 µM, inhibitor

Compound | % Inhibition | % Inhibition (% Inhibition)
S=C(Nc1ccc2c(c1)OCCO2)NC1CCC(CN2CCC(c3c[nH]c4ccccc34)CC2)CC1 (stereo not drawn) [TCMDC-140187] |  | 28.79%
CN(C)c1ccc(-c2ccc(C(=O)NC3CCN(Cc4ccccc4F)CC3)s2)cc1 [TCMDC-134368] | -72.91% | 
CCCCCN1C(=O)N(c2ccc(Cl)c(Cl)c2)C(N(O)C(=O)Nc2ccc(Cl)c(Cl)c2)C1(C)C (stereo not drawn) [TCMDC-124134] | 67.16% | 
Cc1csc(NC(=O)c2cn(-c3ccccc3)nc2-c2cccs2)n1 [TCMDC-124531] | 15.91% | 
CC1=C(C(=O)Nc2ccccc2)C(c2ccc([N+](=O)[O-])cc2)n2ncc(C(=O)Nc3ccccc3)c2N1 (stereo not drawn) [TCMDC-125283] | 50.23% | 
Nc1cccc(CNCc2cccc(-c3ccc(-c4nc5ccccc5[nH]4)cc3)c2)c1.O=C(O)C(F)(F)F [TCMDC-132940] | -44.43% | 
CC(C)(C)c1ccc(CNC(=O)c2cc(CNC3CCNCC3)ccc2O)cc1 [TCMDC-140775] | 70.98% | 
CN1CCC(N2CCN(CCOc3cc(NC(=O)/C=C/c4ccccc4Cl)ccc3Br)CC2)CC1 [TCMDC-140962] | 101% | 
COc1ccccc1-c1cccc2c(NC(=O)Nc3ccc4nccc(N5CCN(C)CC5)c4c3)ccnc12 [TCMDC-139384] | -27.38% | 
CS(=O)(=O)Nc1cccc(-c2cnc3[nH]cc(-c4cccc(CN)c4)c3c2)c1 [TCMDC-136219] | 26.05% | 
Cn1nc(-c2ccc(S(=O)(=O)N3CCC(CCN4CCC(c5c[nH]c6ccccc56)CC4)CC3)s2)cc1C(F)(F)F [TCMDC-140168] | 106.2% | 
Cc1cc(N[C@@H](Cc2ccccc2)C(=O)NCCc2ccccc2)nc(NCCc2ccccc2)n1 [TCMDC-134776] | 144.5% | 
COCCNCc1ccc(-c2cccc(CN(C(=O)NCCc3ccccc3)C3CCN(Cc4ccccc4)CC3)c2)cc1 [TCMDC-140616] | 102.8% | 
Cc1ccccc1-c1cc(=O)c2cc(NC(=O)c3cccs3)ccc2o1 [TCMDC-124947] | 11.18% | 
Cc1[nH]c(C)c(-c2ccc(-c3ccc(C#N)cc3)nc2)c(=O)c1Br [TCMDC-136169] | 28.48% | 
CCCC1CCNC(C(O)c2ccnc3ccc(OC)cc23)C1 (stereo not drawn) [TCMDC-138276] | 11.37% | 
CCCCCC(C)C(C)c1cc(O)c2c(c1)OC(C)(C)CC2c1cc[n+]([O-])cc1 (stereo not drawn) [TCMDC-131347] | 15.63% | 
CCCc1cc(Cc2cnc(N)nc2N)c2cccnc2c1OC [TCMDC-138034] | 13.25% | 
COC(=O)c1sccc1NC(=S)NC1CCC(CN2CCC(c3c[nH]c4ccccc34)CC2)CC1 (stereo not drawn) [TCMDC-140202] |  | 68.17%
OC(CNc1ccnc(Nc2cccc(Cl)c2)n1)c1ccc(C(F)(F)F)cc1 (stereo not drawn) [TCMDC-136596] | -49.28% | 
CCCCCCN1CCC(CNCc2cccc(Cl)c2)CC1 [TCMDC-141678] | 45.32% | 
CCCCN1CCCN(Cc2cccc(NC(=O)c3ccc(-c4ccccc4)cc3)c2)CC1 [TCMDC-141844] | -70.1% | 
CCc1c(C)nc(-n2nc(C)cc2NC(=O)C2c3ccccc3Oc3ccccc32)[nH]c1=O [TCMDC-124932] | -24.15% | 

Compound | % Inhibition | % Inhibition (% Inhibition)
CC(C)Cn1c(N)cc(=O)n(C)c1=O [TCMDC-123470] | 3.426% | 
Cc1[nH]cc(Br)c(=O)c1-c1ccc(Oc2ccccc2)cc1 [TCMDC-136196] | 35.13% | 
CCCNCc1ccc(-c2ccc(CN(CCOC)C(=O)CC3CCCC3=O)cc2)nc1 (stereo not drawn) [TCMDC-141532] | 3.565% | 
COc1ccc(N2C(N)=NC(N)=NC2(C)C)cc1 [TCMDC-124269] | -3.695% | 
COC(=O)c1sccc1NC(=S)NC1CCC(CN2CCC(c3c[nH]c4ccccc34)CC2)CC1 (stereo not drawn) [TCMDC-140184] |  | 87.69%
O=C(Cc1cnc[nH]1)Nc1ccc(-c2cccc(-c3nc4ccc(F)cc4[nH]3)c2)cc1 [TCMDC-136941] | 11.61% | 
Cc1nc(N)nc(N)c1-c1cccc(Cl)c1 [TCMDC-137375] | 13.21% | 
Cc1cc(Nc2cc(Cl)cc(Cl)c2)nc(N)n1 [TCMDC-123780] | 13.41% | 
COc1ccc(-c2onc(C(F)(F)F)c2-c2cc3ccccc3o2)c(O)c1 [TCMDC-124534] | 7.209% | 
Fc1cc(Cl)ccc1Nc1ccnc(Nc2ccc3cn[nH]c3c2)n1 [TCMDC-138575] | 13.66% | 
CCc1ccc(CN2CCC(CN(c3ccc(N4CCOCC4)c(F)c3)S(=O)(=O)c3ccc(C(C)(C)CC)cc3)CC2)cc1 [TCMDC-135290] | -12.43% | 
CCCCCOc1ccc(C=NNc2nc(-c3ccccc3)cc(=O)[nH]2)cc1 [TCMDC-124237] | 29.87% | 
N=C(N)NCCN(Cc1ccccc1)c1ccccc1 [TCMDC-131837] | 26.01% | 
Cc1cc(Nc2ccccc2)nc(Nc2ccccc2C)n1 [TCMDC-123883] | 4.396% | 
N#Cc1ccc(-c2ccc(C(=O)NC3CCN(CCN4CCC(c5cn(CCOC6CCCCO6)c6ccccc56)CC4)CC3)cc2)cc1 (stereo not drawn) [TCMDC-138855] | 104.1% | 
CC(C)[C@H](NC(=O)c1c(CN2CCC(N3CCCCC3)CC2)c(-c2ccccc2)nc2cc(O)ccc12)c1ccccc1 [TCMDC-140676] | 20.63% | 
Cc1cc(OCc2ccccc2)c(OCc2ccccc2)cc1C(O)CN(C)Cc1ccccc1 (stereo not drawn) [TCMDC-131246] | 18.13% | 
Cc1cc(N)nc2cc(CNCCc3ccccc3Br)ccc12 [TCMDC-138095] | 22.25% | 
CS(=O)(=O)c1ccc(-c2cnc(N)c(-c3cccc(CO)c3)c2)cc1 [TCMDC-133352] | 33.58% | 
CCN(CC)CCN(Cc1ccc(-c2ccc(C(F)(F)F)cc2)cc1)C(=O)Cn1c(CCc2cccc(F)c2F)c(C)c(=O)c2ccccc21 [TCMDC-141313] | 76.85% | 
O=C(c1ccc(-c2ccc(Cl)cc2)o1)N1CCc2cc3nccc(N4CCN5CCC[C@H]5C4)c3cc21 [TCMDC-140116] | 93.89% | 
Cc1cc(N[C@@H](Cc2ccccc2)C(=O)NC2CCCC2)nc(Nc2ccccc2)n1 [TCMDC-134856] | 16.45% | 
Cl.c1ccc2c(Nc3ccc(Oc4ccc(Nc5c6ccccc6nc6ccccc56)cc4)cc3)c3ccccc3nc2c1 [TCMDC-124284] | 101.1% | 

Compound | % Inhibition | % Inhibition (% Inhibition)
O=C(NCC1CC1)C1CCN(C(c2ccccc2)c2cc(F)cc(F)c2)CC1 (stereo not drawn) [TCMDC-135513] | 62.39% | 
CCn1cc(CN2CCCC(C(=O)Nc3ccc(-c4nc5ccccc5[nH]4)cc3)C2)cn1 (stereo not drawn) [TCMDC-124674] | -65.71% | 
Cc1cccc2[nH]c(-c3cccc(-c4cccc(NC(=O)NCc5cccc(F)c5)c4)c3)nc12 [TCMDC-133291] | 37.78% | 
Cc1cc(NC2CCCC2)nc(Nc2ccccc2)n1 [TCMDC-133459] | -35.61% | 
Oc1ccc(CCNc2nc(N/N=C/C=C/c3ccc(Cl)cc3)nc(N3CCNCC3)n2)cc1 [TCMDC-138545] | -5.801% | 
CSc1cccc(NC(=O)Nc2ccc(I)c(OCCN(C)C)c2)c1 [TCMDC-139123] | 6.817% | 
COc1cccc(C(=O)NCc2n[nH]c(=S)n2-c2ccc(Cl)c(Cl)c2)c1 [TCMDC-123816] | 81.2% | 
COc1cccc2c1CCN(CCN1CCC(CNC(=O)c3ccc(-c4ccc(C#N)cc4)cc3)CC1)C2 [TCMDC-134140] | 16.45% | 
CC(C)CCN1CCC(Oc2ccc(NC(=O)c3ccco3)cc2Cl)CC1 [TCMDC-133976] | 100.7% | 
O=C(NC1CC1)c1ccc(N2CCCCN2CCc2ccccc2)c(C(F)(F)F)c1 [TCMDC-135276] | 0.5792% | 
CCC[C@@H]([C@@H](CC(C)C)C(=O)N[C@H](C(=O)Nc1nccs1)C(C)(C)SCCNC(=O)OCC)N(O)C=O [TCMDC-137761] | 30.89% | 
S=C(Nc1ccc2c(c1)OCCO2)NC1CCC(CN2CCC(c3c[nH]c4ccccc34)CC2)CC1 (stereo not drawn) [TCMDC-140205] |  | -9.163%
CC(C)Cc1ccc(N2CCN(CCCCNC(=O)c3ccc(NC(=O)c4ccc(Cl)c(Cl)c4)cc3)CC2)cc1 [TCMDC-138251] | -11.88% | 
COc1ccc(C2(CNCC(O)c3cccc([N+](=O)[O-])c3)CCCC2)cc1OC (stereo not drawn) [TCMDC-123699] | 30.43% | 
O=C(Nc1cccc(-c2cccc(-c3nc4ccc(F)cc4[nH]3)c2)c1)c1ccoc1 [TCMDC-136841] | 83.89% | 
COC(=O)c1ccc(CC(C)NCC(O)c2ccc3ccc4ccccc4c3c2)cc1 (stereo not drawn) [TCMDC-131429] | 28.11% | 
Cn1ncc2ccc(Nc3nccc(-c4ccc5c(c4)c(N)nn5C)n3)cc21 [TCMDC-137049] | 80.69% | 
O=C(Nc1ccncc1)Nc1ccc2c(c1)CCN(C1CCC1)CC2 [TCMDC-135949] | 33.65% | 
CC[C@H]1CN2CC[C@H]1C[C@H]2[C@H](OC(=O)c1ccccc1)c1cc(C#N)nc2ccc(OC)cc12 [TCMDC-138208] | 28.19% | 
COc1ccc(Cl)cc1C(=O)Nc1ccc(-c2nc3ccccc3[nH]2)cc1 [TCMDC-125808] | 9.6% | 
Cl.OCCNc1nc(Nc2ccc(Cl)cc2)nc2ccccc12 [TCMDC-125389] | 1.912% | 
CC(C)CNCc1cccc(-c2cccc(CN(CCCN3CCN(C)CC3)C(=O)Nc3ccccc3)c2)c1 [TCMDC-140593] | 80.6% | 
CCOc1cc(Cc2cnc(N)nc2N)cc(OCC)c1OCCCCC(=O)OC [TCMDC-137176] | -10.63% | 
